Experimental data reported in the supplement of paper PMC10849652.
About 8,800 targets were measured; listed, in parts, are those with a hit and a random draw of the rest. About 0.5% of all pairs of compound and target were hits. Unmarked numbers belong to inactive results.

Experiments:
Assay in all cases: log2 fold change, soluble protein after heating vs DMSO (PISA); higher = thermal stabilisation; K562 lysate, 10 uM; active = over 0.2 and 3.5 SD of the protein, either way, in both replicates (recomputed)
[1] = compound: C#Cc1cccc(Nc2ncnc3cc(OCCOC)c(OCCOC)cc23)c1 [erlotinib]
Outline: (§1)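 Log-two fold change in thermal stability relative to solvent controls is reported from duplicates. For each sample, crude K562 extract from dounce-homogenised pellets in PBS pH 7.4 with 1 mM MgCl2, at 1 mg/mL protein, was treated with 10 μM compound for 30 min. Aliquots heated for 3 min across 48°C-58°C were pooled, brought to 0.5% NP-40 at 4°C and cleared at 21,000xg for 90 min. The supernatant was quantified by TMTpro 16plex LC-MS/MS with channel sums equalised.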

[2] = compound: C/C(=N\NC(=O)C1=CC(=CC=C1)S(=O)(=O)N2CCOCC2)/C3=C(C=CC(=C3)Cl)O
Outline: as §1

[3] = compound: C1=CC(=CC=C1C2=NC3=C(N2)C=C(C=C3)C(=O)N)OC4=CC=C(C=C4)Cl
Outline: as §1

[4] = compound: C1=CC2=C(C=CC(=C2)/C=C\3/C(=O)NC(=NCC4=CC=CS4)S3)N=C1
Outline: as §1

[5] = compound: C1=CC2=NC=CN=C2C=C1/C=C/3\C(=O)NC(=O)S3
Outline: as §1

[6] = compound: C1=CC=C(C=C1)C2=NC(=C(N2)C3=CC=NC=C3)C4=CC(=C(C=C4)Cl)O
Outline: as §1

[7] = compound: C1=CC=C2C(=C1)C3=NNC4=CC=CC(=C43)C2=O
Outline: as §1

[8] = compound: C1CCN(C1)C(=O)NC2=CC=CC(=C2)NC3=NC=C(C(=N3)NCCC4=CN=CN4)Br
Outline: as §1

[9] = compound: C1CN(CCC1(CC2=CC=C(C=C2)Cl)N)C3=NC=NC4=C3C=CN4
Outline: as §1

[10] = compound: C1COCCN1CCN2C3=CC=CC=C3N=C2NC(=O)C4=CC(=CC=C4)[N+](=O)[O-] [IRAK-1-4 Inhibitor I]
Outline: as §1

[11] = compound: C=CC(=O)N1CCC[C@@H](n2nc(-c3ccc(Oc4ccccc4)cc3)c3c(N)ncnc32)C1 [ibrutinib]
Outline: as §1

[12] = compound: CC(=O)c1cnc2ccc(-c3cc(Cl)c(O)c(Cl)c3)nc2c1N[C@H]1CC[C@H](CN(C)C)CC1
Outline: as §1

[13] = compound: CC(C)(C)Cn1c(N)nc2ccc(-c3[nH]c(C(C)(C)C)nc3-c3ccc(F)cc3)nc21 [ralimetinib]
Outline: as §1

[14] = compound: CC(C)(O)CC(=O)NCCn1ccc2ncnc(Nc3ccc(Oc4cccc(C(F)(F)F)c4)c(Cl)c3)c21
Outline: as §1

[15] = compound: CC(C)C1=C2N=C(C=C(N2N=C1)NCC3=CC=CC=C3)NCCCCCCN
Outline: as §1

[16] = compound: CC1=C(C(CC(=O)N1)C2=CC=C(C=C2)C(F)(F)F)C(=O)NC3=C(C=C4C(=C3)C=NN4)F
Outline: as §1

[17] = compound: CC1=C(C2=C(C=C1)C(=O)C3=CC=CC=C3N2CCCN)C
Outline: as §1

[18] = compound: CC1=C(C=C(C=C1)NC(=O)C2=CC(=CC=C2)C(C)(C)C#N)NC3=CC4=C(C=C3)N=CN(C4=O)C
Outline: as §1

[19] = compound: CC1=C(C=C(C=C1)NC(=O)C2=CC(=CC=C2)N(C)C)NC(=O)C3=CC=C(C=C3)O
Outline: as §1

[20] = compound: CC1=CC=C(C=C1)SC2=C3C=C(SC3=CN=C2)C(=O)N
Outline: as §1

UniProt P45973, sequence (P45973 whole entry, looked up): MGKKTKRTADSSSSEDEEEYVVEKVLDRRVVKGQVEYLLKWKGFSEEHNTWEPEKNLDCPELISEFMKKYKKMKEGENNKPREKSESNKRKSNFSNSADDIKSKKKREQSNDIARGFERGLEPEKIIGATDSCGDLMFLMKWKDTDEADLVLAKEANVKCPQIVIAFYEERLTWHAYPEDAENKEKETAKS
UniProt Q9Y487, sequence (Q9Y487 whole entry, looked up): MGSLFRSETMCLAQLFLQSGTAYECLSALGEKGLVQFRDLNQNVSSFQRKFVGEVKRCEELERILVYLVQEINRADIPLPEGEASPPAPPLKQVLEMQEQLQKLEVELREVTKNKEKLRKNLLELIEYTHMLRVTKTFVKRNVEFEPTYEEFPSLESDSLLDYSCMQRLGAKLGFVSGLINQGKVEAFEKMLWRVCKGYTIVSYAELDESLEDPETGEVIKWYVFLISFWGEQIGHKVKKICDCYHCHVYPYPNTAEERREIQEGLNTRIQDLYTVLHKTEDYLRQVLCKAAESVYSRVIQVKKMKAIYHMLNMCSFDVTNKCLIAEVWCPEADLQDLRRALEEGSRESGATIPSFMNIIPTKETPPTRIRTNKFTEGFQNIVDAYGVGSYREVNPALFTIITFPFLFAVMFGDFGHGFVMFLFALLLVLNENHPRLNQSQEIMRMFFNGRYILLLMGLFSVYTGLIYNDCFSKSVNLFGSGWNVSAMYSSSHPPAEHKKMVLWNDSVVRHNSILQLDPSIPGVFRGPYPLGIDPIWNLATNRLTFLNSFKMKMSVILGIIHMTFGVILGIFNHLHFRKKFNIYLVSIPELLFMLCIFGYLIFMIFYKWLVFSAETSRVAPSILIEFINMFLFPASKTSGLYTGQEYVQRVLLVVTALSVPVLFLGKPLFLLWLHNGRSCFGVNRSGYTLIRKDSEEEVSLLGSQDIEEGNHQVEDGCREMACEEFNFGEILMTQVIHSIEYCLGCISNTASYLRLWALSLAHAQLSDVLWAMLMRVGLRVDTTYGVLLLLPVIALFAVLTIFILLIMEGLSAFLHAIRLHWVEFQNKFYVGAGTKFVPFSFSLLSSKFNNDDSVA
UniProt Q6P4E1, sequence (Q6P4E1 whole entry, looked up): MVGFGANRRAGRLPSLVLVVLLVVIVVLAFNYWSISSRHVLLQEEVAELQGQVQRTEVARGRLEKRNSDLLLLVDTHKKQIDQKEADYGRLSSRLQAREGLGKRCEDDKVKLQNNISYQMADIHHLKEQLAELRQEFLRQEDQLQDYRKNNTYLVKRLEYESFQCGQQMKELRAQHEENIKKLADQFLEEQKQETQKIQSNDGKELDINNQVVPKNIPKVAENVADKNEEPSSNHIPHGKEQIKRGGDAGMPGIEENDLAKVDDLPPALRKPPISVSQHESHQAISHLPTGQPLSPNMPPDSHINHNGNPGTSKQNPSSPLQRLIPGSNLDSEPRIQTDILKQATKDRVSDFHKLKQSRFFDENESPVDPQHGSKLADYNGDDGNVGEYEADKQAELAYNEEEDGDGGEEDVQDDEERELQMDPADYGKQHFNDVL
UniProt Q8N163, sequence (Q8N163 whole entry, looked up): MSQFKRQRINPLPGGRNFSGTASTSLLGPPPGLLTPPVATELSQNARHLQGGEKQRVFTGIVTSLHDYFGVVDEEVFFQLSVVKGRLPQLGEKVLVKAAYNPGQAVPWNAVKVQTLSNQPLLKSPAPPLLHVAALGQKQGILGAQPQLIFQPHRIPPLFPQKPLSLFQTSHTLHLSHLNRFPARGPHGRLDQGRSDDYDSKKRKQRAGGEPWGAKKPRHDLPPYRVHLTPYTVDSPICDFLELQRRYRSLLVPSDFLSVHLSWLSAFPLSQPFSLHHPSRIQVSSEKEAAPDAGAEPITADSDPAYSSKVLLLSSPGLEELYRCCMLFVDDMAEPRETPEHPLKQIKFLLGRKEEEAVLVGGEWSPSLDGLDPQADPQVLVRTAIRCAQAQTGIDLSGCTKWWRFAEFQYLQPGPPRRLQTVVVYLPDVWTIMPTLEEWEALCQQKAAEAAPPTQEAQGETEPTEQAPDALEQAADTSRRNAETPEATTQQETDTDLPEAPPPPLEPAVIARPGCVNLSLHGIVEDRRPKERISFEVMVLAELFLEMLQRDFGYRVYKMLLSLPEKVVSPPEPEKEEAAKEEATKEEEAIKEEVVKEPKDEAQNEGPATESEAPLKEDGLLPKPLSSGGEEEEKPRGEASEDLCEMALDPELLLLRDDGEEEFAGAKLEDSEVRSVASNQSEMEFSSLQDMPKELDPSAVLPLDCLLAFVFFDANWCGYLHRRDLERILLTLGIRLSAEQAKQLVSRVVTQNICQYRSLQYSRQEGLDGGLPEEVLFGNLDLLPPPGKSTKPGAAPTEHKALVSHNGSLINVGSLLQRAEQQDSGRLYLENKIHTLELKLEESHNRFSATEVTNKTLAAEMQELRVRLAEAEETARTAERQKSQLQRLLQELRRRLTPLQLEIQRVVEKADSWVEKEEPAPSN
UniProt Q9NXV6, sequence (Q9NXV6 whole entry, looked up): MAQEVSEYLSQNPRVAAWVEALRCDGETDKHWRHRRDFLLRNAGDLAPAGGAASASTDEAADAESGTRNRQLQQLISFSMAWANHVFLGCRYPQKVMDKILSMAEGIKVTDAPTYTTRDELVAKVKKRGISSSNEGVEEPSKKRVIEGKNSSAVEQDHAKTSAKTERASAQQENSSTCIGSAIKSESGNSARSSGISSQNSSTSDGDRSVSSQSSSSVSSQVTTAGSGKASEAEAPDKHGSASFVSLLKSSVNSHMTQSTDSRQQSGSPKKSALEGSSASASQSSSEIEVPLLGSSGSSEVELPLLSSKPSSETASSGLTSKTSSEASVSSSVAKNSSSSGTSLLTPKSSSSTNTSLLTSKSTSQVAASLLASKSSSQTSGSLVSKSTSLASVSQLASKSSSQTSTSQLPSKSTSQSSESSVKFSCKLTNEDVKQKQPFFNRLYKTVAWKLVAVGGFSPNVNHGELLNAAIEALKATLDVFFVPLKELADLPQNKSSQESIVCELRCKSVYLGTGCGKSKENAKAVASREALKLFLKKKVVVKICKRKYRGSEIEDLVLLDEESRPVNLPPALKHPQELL
UniProt Q8WYN0, sequence (Q8WYN0 whole entry, looked up): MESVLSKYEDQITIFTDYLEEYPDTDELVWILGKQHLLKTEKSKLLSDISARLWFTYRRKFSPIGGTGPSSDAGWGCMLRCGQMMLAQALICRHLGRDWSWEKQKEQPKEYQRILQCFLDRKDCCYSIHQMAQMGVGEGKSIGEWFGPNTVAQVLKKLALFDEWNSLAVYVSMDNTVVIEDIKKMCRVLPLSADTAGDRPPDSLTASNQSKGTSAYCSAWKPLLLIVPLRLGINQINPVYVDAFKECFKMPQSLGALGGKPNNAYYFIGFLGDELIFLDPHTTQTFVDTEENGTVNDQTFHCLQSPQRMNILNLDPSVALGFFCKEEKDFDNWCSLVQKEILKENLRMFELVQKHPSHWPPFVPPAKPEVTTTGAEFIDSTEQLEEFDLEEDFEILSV
UniProt Q9HB09, sequence (Q9HB09 whole entry, looked up): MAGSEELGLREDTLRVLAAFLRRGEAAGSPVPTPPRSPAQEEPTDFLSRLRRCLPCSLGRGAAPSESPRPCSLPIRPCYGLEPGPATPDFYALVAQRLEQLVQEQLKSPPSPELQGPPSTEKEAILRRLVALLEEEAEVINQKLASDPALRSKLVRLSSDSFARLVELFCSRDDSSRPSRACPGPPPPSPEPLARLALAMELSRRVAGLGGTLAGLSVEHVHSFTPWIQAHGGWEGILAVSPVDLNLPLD
UniProt Q8TCD1, sequence (Q8TCD1 whole entry, looked up): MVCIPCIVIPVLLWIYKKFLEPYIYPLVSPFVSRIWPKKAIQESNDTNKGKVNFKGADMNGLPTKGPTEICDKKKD
UniProt O00311, sequence (O00311 whole entry, looked up): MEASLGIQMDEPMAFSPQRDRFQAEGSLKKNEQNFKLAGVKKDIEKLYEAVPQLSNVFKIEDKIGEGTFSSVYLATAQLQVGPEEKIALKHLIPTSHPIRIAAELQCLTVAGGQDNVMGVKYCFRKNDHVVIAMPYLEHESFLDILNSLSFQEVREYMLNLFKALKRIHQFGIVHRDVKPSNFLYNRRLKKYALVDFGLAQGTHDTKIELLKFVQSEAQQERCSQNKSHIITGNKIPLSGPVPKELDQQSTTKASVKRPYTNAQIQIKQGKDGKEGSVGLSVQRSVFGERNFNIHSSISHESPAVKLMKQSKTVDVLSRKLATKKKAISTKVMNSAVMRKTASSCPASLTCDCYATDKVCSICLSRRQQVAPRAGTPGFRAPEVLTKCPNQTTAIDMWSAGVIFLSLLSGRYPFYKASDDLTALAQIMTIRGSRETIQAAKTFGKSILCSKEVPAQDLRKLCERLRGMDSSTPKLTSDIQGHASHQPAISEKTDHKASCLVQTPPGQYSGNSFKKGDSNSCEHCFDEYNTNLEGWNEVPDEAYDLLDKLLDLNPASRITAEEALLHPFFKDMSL
UniProt Q8N5S9, sequence (Q8N5S9 whole entry, looked up): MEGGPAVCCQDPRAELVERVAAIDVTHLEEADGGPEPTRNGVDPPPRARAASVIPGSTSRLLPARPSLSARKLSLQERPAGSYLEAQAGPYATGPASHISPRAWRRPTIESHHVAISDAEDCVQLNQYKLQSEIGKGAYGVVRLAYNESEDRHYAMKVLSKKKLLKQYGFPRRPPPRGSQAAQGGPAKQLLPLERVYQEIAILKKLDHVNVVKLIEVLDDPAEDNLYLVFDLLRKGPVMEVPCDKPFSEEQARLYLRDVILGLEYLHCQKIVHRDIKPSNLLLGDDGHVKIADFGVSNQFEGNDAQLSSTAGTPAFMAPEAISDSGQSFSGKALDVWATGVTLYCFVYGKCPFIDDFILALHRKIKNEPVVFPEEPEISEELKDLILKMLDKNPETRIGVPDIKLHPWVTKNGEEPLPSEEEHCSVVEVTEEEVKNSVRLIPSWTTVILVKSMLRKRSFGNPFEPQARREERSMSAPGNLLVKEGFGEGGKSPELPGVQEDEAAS
UniProt Q9Y6H1, sequence (Q9Y6H1 whole entry, looked up): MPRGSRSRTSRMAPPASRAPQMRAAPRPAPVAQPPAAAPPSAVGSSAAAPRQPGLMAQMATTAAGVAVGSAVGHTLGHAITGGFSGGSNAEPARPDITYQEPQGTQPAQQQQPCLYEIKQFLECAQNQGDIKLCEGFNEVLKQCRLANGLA

Row | Target | log2 fold change [1] | log2 fold change [2] | log2 fold change [3] | log2 fold change [4] | log2 fold change [5] | log2 fold change [6] | log2 fold change [7] | log2 fold change [8] | log2 fold change [9] | log2 fold change [10] | log2 fold change [11] | log2 fold change [12] | log2 fold change [13] | log2 fold change [14] | log2 fold change [15] | log2 fold change [16] | log2 fold change [17] | log2 fold change [18] | log2 fold change [19] | log2 fold change [20]
1 | CDC7 (UniProt O00311) | -0.032 | 0.038 | 0.038 | -0.109 | -0.324 (active) | -0.006 | -0.027 | -0.003 | -0.096 | 0.032 | 0.04 | 0.09 | 0.014 | 0.028 | 0.047 | 0.066 | -0.011 | 0.05 | -0.002 | -0.07
2 | BCL2L12 (UniProt Q9HB09) | 0.055 | -0.067 | -0.01 | -0.056 | 0.119 | -0.111 | 0.144 | 0.162 | 0.015 | 0.002 | -0.26 | -0.084 | 0.073 | -0.024 | 0.057 | 0 | -0.021 | 0.028 | -0.024 | 0.099
3 | CAMKK1 isoform 2 (UniProt Q8N5S9) | -0.037 | 0.042 | -0.003 | -0.085 | 0.043 | -0.01 | 0.042 | -0.076 | -0.069 | 0.001 | 0.027 | 0.189 | 0.063 | -0.153 | -0.059 | -0.008 | -0.055 | 0.014 | 0.004 | 0.138
4 | CCAR2 (UniProt Q8N163) | -0.004 | -0.006 | -0.003 | -0.01 | 0.01 | 0.005 | 0.001 | 0 | 0.001 | -0.009 | 0.025 | -0.019 | 0.012 | -0.006 | -0.018 | 0 | 0.01 | 0.003 | 0.015 | -0.005
5 | CDKN2AIP (UniProt Q9NXV6) | -0.047 | 0.067 | 0.072 | -0.01 | -0.074 | -0.006 | -0.079 | -0.038 | 0 | 0.048 | -0.003 | -0.038 | -0.013 | 0.029 | -0.04 | -0.009 | 0.03 | 0.004 | -0.019 | -0.009
6 | CANX isoform 2 (UniProt P27824) | 0.007 | -0.027 | 0.048 | 0.004 | 0 | -0.007 | -0.042 | 0 | 0.013 | 0.003 | -0.046 | -0.009 | -0.029 | 0.003 | 0.007 | 0.001 | -0.004 | 0.011 | 0.029 | -0.025
7 | ATP11A (UniProt P98196) | -0.003 | -0.067 | -0.033 | -0.011 | -0.022 | 0.016 | 0.102 | -0.005 | -0.015 | 0.087 | -0.02 | 0.091 | 0.122 | -0.046 | -0.017 | -0.019 | -0.065 | -0.006 | -0.074 | 0.02
8 | CBX5 (UniProt P45973) | -0.012 | 0.009 | 0.013 | -0.001 | 0.011 | 0.011 | 0.026 | -0.007 | 0.02 | 0.007 | -0.047 | -0.007 | -0.024 | -0.087 | -0.02 | -0.088 | -0.02 | 0.028 | 0.007 | -0.033
9 | CHCHD2 (UniProt Q9Y6H1) | -0.068 | -0.03 | -0.086 | 0.033 | -0.024 | 0.027 | 0.092 | 0.009 | 0.057 | -0.005 | -0.122 | -0.005 | -0.068 | 0.035 | 0.02 | 0.112 | 0.023 | -0.172 | -0.046 | 0.069
10 | CCDC51 (UniProt Q96ER9) | 0.03 | -0.08 | -0.047 | -0.024 | -0.005 | 0.067 | -0.07 | 0.005 | 0.029 | -0.041 | 0.056 | 0.011 | -0.012 | 0.036 | -0.011 | 0.025 | 0.011 | -0.013 | 0.033 | 0.013
11 | C18orf32 (UniProt Q8TCD1) | 0.089 | 0.126 | 0.009 | -0.06 | -0.026 | 0.011 | 0.003 | -0.049 | -0.032 | -0.026 | 0.069 | -0.014 | 0.053 | -0.048 | -0.069 | -0.078 | -0.021 | 0.074 | -0.056 | 0.032
12 | CBFA2T3 (UniProt O75081) | -0.012 | -0.01 | -0.002 | -0.006 | 0.016 | 0.004 | -0.01 | -0.043 | -0.093 | -0.027 | 0.005 | 0.016 | 0.019 | -0.005 | -0.013 | -0.001 | 0.003 | -0.016 | 0.022 | -0.005
13 | BRAT1 (UniProt Q6PJG6) | 0.05 | -0.01 | -0.052 | 0.006 | 0.026 | 0.03 | -0.075 | 0.003 | -0.013 | -0.013 | 0.002 | 0.013 | 0.005 | -0.038 | -0.001 | -0.028 | 0 | -0.006 | -0.015 | 0.019
14 | ATP6V0A2 (UniProt Q9Y487) | 0.026 | 0.027 | 0.044 | -0.006 | 0.035 | 0.004 | -0.024 | -0.012 | 0 | 0.042 | 0.016 | -0.017 | 0 | -0.073 | -0.077 | 0.007 | -0.014 | 0.041 | -0.032 | 0.012
15 | CASC4 (UniProt Q6P4E1) | -0.005 | 0.004 | -0.035 | 0.003 | -0.049 | -0.02 | -0.119 | -0.013 | 0.047 | -0.008 | 0.001 | -0.032 | -0.029 | -0.008 | -0.012 | -0.055 | 0.057 | -0.016 | 0.029 | -0.036
16 | ATG4A (UniProt Q8WYN0) | 0.031 | -0.087 | -0.055 | -0.01 | 0.007 | 0.01 | -0.023 | -0.015 | 0.038 | -0.001 | 0.032 | -0.006 | 0.011 | -0.051 | -0.055 | -0.006 | -0.004 | 0.053 | 0.021 | -0.014
